Tests used:
Assay in all cases: DAPPL (digital affinity profiling via proximity ligation, sequencing); 10 mM Tris-HCl pH 7.5, 50 mM NaCl, 1 mM DTT, 4% glycerol, room temperature, 30 min; GST-TFs on glutathione beads, 16-mer random dsDNA library, 0.1% formaldehyde crosslink after washing; high values mean tight binding
FLI1 = target: T1, FLI1 (Homo sapiens, UniProt Q01543 1-452); conditions: protein: recombinant; tags: N-terminal GST; dsDNA, one strand shown
T1 sequence: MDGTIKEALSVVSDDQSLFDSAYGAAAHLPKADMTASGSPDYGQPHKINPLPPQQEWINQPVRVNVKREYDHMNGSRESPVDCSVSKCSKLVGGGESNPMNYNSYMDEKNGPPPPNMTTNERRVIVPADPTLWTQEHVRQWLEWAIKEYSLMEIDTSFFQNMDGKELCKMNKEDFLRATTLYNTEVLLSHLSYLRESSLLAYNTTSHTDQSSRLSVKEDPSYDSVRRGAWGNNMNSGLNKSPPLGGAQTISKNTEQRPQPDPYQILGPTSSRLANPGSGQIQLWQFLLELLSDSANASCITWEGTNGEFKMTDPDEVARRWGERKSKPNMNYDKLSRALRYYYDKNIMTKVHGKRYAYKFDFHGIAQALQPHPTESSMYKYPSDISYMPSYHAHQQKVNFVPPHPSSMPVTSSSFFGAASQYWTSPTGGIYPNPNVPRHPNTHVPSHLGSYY
In short: (§1)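 Each value of binding signal is a hexamer's read frequency for a factor divided by the same hexamer's frequency in the tag-only sample. Barcoded, bead-captured GST fusions of human transcription factors made in yeast were pooled with that sample and incubated with 200 nmole of a random double-stranded 16-mer DNA library in Tris/NaCl/DTT/glycerol buffer at room temperature for 30 min. Washing, 0.1% formaldehyde crosslinking, proximity ligation, PCR and Illumina NextSeq500 sequencing followed.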

ELK1 = target: T2, ELK1 (Homo sapiens, UniProt P19419 1-428); conditions: protein: recombinant; tags: N-terminal GST; dsDNA, one strand shown
T2 sequence: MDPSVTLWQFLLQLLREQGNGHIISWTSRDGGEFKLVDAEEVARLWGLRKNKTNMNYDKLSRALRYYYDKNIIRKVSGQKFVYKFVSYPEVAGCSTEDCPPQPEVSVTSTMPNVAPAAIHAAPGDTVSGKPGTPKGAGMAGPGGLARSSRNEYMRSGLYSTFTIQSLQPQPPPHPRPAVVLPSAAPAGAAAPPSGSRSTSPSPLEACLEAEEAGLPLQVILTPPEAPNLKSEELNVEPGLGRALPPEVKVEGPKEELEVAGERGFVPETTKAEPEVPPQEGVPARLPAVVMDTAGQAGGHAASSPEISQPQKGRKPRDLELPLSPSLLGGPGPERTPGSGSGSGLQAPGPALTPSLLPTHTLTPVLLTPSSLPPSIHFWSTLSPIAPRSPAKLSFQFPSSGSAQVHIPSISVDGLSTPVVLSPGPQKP
In short: as §1

GABPA = target: T3, GABPA (Homo sapiens, UniProt Q06546 1-454); conditions: protein: recombinant; tags: N-terminal GST; dsDNA, one strand shown
T3 sequence: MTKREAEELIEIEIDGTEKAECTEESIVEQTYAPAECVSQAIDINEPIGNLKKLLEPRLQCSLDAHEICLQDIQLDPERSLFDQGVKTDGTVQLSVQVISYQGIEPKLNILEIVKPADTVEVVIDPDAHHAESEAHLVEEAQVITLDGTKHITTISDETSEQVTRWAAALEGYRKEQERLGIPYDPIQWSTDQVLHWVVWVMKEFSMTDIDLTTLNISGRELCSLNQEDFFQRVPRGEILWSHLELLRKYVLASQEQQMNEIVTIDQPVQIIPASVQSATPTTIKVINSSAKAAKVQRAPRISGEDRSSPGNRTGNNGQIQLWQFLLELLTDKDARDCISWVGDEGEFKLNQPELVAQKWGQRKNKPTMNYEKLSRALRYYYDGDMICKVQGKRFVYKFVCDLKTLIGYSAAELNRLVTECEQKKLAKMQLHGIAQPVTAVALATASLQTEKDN
In short: as §1

ERG = target: T4, ERG (Homo sapiens, UniProt P11308 1-479); conditions: protein: recombinant; tags: N-terminal GST; dsDNA, one strand shown
T4 sequence: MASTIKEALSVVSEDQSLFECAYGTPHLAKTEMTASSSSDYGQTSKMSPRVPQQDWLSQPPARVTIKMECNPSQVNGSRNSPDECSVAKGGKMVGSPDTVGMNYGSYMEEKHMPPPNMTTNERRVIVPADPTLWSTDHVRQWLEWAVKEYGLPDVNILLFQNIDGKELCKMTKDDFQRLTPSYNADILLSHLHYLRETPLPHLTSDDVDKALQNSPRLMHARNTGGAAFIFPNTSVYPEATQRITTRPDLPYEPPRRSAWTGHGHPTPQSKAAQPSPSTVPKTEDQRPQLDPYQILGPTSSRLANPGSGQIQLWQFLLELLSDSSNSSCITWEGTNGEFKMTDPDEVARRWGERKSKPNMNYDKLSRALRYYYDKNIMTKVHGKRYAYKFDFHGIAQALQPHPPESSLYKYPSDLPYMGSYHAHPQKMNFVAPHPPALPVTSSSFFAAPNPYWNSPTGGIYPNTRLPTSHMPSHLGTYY
In short: as §1

ELF1 = ELF1 (Homo sapiens, UniProt P32519 1-619); conditions: protein: recombinant; tags: N-terminal GST; dsDNA, one strand shown
In short: as §1

EHF = target: T5, EHF (Homo sapiens, UniProt Q9NZC4 1-300); conditions: protein: recombinant; tags: N-terminal GST; dsDNA, one strand shown
T5 sequence: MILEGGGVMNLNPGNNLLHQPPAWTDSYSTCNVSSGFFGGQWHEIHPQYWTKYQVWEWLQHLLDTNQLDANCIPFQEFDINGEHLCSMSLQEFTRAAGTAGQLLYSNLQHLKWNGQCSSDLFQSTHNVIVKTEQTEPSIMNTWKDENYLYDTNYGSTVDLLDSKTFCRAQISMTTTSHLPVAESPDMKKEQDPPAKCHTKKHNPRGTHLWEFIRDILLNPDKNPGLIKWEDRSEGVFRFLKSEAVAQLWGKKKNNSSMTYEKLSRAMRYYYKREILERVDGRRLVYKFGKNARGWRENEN
In short: as §1

SPI1 = SPI1 (Homo sapiens, UniProt P17947 1-270); conditions: protein: recombinant; tags: N-terminal GST; dsDNA, one strand shown
In short: as §1

SPIB = SPIB (Homo sapiens, UniProt Q01892 1-262); conditions: protein: recombinant; tags: N-terminal GST; dsDNA, one strand shown
In short: as §1

ELK3 = target: T6, ELK3 (Homo sapiens, UniProt P41970 1-407); conditions: protein: recombinant; tags: N-terminal GST; dsDNA, one strand shown
T6 sequence: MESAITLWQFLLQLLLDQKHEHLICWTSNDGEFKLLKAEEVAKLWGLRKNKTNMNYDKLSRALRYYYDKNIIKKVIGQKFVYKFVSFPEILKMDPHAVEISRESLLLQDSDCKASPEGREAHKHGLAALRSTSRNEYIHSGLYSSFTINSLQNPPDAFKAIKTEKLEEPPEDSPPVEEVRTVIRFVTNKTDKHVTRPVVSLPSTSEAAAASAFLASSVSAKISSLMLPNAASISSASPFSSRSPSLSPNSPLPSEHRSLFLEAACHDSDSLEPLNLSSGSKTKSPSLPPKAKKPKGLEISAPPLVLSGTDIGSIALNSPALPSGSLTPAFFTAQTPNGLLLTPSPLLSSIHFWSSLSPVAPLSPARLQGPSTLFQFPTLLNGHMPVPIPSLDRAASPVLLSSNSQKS
In short: as §1

FEV = target: T7, FEV (Homo sapiens, UniProt Q99581 1-238); conditions: protein: recombinant; tags: N-terminal GST; dsDNA, one strand shown
T7 sequence: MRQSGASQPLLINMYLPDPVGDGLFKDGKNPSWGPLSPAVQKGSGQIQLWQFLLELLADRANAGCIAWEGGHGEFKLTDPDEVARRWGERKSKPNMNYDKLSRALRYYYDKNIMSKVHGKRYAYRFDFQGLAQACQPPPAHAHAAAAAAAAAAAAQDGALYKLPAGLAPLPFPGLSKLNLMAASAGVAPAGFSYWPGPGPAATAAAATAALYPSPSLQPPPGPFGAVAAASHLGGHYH
In short: as §1

ETV5 = ETV5 (Homo sapiens, UniProt P41161 1-510); conditions: protein: recombinant; tags: N-terminal GST; dsDNA, one strand shown
In short: as §1

HSF1 = HSF1 (Homo sapiens, UniProt Q00613 1-529); conditions: protein: recombinant; tags: N-terminal GST; chain copies: 3; dsDNA, one strand shown
In short: as §1

SPIC = target: T8, SPIC (Homo sapiens, UniProt Q8N5J4 1-248); conditions: protein: recombinant; tags: N-terminal GST; dsDNA, one strand shown
T8 sequence: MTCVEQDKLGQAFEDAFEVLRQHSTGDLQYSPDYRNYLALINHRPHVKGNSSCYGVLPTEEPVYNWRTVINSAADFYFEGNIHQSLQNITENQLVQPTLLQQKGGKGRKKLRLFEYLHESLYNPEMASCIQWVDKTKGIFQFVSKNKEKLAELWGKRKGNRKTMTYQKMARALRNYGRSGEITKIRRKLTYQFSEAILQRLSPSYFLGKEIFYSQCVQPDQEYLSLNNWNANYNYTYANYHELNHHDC
In short: as §1

ELF4 = ELF4 (Homo sapiens, UniProt Q99607 1-663); conditions: protein: recombinant; tags: N-terminal GST; dsDNA, one strand shown
In short: as §1

ELK4 = target: T9, ELK4 (Homo sapiens, UniProt P28324-2 1-405); conditions: protein: recombinant; tags: N-terminal GST; dsDNA, one strand shown
T9 sequence: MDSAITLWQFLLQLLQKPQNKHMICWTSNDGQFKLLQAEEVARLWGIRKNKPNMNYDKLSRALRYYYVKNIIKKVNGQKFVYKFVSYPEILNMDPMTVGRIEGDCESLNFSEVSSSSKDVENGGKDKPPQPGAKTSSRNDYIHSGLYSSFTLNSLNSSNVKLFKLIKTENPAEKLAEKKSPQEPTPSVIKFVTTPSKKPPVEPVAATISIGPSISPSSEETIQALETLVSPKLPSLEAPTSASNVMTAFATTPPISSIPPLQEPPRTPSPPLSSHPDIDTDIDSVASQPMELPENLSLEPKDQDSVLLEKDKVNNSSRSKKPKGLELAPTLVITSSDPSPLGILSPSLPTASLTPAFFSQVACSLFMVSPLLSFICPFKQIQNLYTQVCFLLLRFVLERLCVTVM
In short: as §1

ETV2 = target: T10, ETV2 (Homo sapiens, UniProt O00321 1-342); conditions: protein: recombinant; tags: N-terminal GST; dsDNA, one strand shown
T10 sequence: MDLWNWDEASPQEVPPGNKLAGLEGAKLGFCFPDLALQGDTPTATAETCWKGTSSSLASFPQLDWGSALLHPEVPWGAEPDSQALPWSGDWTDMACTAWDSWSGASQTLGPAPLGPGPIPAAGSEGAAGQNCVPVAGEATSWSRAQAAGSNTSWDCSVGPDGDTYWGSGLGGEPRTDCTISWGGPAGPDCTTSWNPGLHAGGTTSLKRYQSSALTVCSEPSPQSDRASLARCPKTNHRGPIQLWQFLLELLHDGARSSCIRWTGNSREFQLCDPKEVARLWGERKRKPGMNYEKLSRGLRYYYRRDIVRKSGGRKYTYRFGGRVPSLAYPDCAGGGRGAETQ
In short: as §1

ELF3 = target: T11, ELF3 (Homo sapiens, UniProt P78545 1-371); conditions: protein: recombinant; tags: N-terminal GST; dsDNA, one strand shown
T11 sequence: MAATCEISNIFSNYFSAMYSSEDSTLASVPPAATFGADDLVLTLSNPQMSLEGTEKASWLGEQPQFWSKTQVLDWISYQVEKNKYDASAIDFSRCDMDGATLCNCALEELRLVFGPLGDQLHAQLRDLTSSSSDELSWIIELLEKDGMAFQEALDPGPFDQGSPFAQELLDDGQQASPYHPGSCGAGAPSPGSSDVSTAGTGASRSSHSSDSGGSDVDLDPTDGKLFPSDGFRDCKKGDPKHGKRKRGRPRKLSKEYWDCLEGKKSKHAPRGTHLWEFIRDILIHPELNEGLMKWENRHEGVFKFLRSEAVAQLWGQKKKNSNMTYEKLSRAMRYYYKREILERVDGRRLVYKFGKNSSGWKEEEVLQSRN
In short: as §1

ETV1 = ETV1 (Homo sapiens, UniProt P50549 1-477); conditions: protein: recombinant; tags: N-terminal GST; dsDNA, one strand shown
In short: as §1

ETV5, sequence (P41161 whole entry): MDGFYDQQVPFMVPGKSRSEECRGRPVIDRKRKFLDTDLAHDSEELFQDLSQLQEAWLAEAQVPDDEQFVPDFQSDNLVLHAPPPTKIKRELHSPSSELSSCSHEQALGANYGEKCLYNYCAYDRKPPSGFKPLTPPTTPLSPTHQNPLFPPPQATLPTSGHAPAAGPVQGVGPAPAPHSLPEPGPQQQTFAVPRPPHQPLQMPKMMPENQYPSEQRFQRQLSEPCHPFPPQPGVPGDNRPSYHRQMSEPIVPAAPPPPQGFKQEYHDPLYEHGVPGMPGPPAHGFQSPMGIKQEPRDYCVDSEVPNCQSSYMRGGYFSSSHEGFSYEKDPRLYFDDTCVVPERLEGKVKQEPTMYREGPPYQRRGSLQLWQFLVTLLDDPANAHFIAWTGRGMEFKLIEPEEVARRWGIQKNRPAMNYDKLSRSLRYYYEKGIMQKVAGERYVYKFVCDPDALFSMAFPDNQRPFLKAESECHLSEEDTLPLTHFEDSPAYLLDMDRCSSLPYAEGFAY
ELF1, sequence (P32519 whole entry): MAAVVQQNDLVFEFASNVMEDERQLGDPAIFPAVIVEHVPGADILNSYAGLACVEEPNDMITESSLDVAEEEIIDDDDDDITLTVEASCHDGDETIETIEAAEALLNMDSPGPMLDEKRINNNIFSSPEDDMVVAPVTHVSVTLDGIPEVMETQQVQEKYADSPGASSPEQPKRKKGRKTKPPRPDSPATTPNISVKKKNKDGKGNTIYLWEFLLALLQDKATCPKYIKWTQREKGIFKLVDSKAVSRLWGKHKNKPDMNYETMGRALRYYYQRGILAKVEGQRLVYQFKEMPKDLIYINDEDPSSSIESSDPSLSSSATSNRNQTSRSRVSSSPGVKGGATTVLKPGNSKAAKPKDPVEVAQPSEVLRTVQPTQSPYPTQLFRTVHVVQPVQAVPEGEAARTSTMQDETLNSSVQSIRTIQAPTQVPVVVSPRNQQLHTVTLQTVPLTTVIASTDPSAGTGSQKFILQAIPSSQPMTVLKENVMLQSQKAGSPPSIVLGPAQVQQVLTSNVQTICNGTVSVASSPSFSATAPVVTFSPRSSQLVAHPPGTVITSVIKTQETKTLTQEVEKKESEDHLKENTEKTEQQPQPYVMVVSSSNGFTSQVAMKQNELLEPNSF
HSF1, sequence (Q00613 whole entry): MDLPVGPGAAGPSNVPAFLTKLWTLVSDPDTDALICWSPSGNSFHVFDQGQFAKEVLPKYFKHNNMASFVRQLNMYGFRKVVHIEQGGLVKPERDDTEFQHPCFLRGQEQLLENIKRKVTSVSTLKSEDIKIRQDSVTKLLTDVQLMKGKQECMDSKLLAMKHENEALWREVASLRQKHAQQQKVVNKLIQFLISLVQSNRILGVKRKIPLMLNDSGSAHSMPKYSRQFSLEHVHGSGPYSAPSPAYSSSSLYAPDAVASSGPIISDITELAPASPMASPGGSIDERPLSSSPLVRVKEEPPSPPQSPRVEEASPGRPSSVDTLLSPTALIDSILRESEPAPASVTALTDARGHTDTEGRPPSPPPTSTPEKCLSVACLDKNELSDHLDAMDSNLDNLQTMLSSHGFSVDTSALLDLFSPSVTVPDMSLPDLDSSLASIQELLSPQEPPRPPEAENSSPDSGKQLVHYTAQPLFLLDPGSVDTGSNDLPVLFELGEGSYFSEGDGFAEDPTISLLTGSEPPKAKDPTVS
SPIB, sequence (Q01892 whole entry): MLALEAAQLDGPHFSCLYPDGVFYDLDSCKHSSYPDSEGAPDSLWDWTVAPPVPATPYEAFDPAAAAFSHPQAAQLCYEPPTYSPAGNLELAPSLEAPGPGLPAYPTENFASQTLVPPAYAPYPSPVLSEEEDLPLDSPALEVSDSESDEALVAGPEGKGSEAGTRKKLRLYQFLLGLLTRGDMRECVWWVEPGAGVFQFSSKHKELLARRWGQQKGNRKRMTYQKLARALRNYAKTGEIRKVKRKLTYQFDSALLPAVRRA
ETV1, sequence (P50549 whole entry): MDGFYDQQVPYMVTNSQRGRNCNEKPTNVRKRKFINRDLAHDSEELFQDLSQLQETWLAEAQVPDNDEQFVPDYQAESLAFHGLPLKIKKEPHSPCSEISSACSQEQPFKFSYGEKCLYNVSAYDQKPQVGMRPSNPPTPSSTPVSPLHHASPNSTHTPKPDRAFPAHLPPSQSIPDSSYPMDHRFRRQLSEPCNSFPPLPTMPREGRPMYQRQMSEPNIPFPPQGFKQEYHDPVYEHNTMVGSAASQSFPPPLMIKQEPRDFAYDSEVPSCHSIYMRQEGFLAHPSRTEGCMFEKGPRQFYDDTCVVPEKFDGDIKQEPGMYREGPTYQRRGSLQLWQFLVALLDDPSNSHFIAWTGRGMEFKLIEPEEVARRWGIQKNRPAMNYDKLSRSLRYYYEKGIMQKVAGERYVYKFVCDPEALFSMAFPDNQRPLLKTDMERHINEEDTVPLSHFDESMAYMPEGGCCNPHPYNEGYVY
ELF4, sequence (Q99607 whole entry): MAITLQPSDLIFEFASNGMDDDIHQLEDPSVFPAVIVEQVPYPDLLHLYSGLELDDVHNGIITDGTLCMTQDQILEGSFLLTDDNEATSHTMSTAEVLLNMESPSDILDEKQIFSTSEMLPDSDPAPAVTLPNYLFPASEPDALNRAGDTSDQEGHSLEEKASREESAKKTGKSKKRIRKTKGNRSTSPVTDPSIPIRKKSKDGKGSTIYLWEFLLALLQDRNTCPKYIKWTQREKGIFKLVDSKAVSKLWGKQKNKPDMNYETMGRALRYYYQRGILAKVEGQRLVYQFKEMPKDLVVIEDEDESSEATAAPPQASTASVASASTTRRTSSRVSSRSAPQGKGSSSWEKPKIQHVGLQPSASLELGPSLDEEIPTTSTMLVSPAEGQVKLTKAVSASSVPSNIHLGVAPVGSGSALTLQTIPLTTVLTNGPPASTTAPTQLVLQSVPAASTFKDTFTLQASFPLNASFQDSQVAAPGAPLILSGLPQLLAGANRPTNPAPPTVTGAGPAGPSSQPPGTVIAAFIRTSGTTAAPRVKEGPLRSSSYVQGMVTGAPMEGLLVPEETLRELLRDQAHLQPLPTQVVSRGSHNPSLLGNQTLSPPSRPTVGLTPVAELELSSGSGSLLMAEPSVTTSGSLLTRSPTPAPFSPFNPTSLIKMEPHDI

**Q.** What does the source list for CCGACG?
**A.** binding signal (FLI1): 1.27 fold enrichment (6-mer frequency, TF over GST control); binding signal (ELK1): 1.15 fold enrichment (6-mer frequency, TF over GST control); binding signal (GABPA): 1.27 fold enrichment (6-mer frequency, TF over GST control); binding signal (ERG): 1.2 fold enrichment (6-mer frequency, TF over GST control); binding signal (ELF1): 1.28 fold enrichment (6-mer frequency, TF over GST control); binding signal (EHF): 1.17 fold enrichment (6-mer frequency, TF over GST control); binding signal (SPI1): 1.22 fold enrichment (6-mer frequency, TF over GST control); binding signal (SPIB): 1.32 fold enrichment (6-mer frequency, TF over GST control); binding signal (ELK3): 1.2 fold enrichment (6-mer frequency, TF over GST control); binding signal (FEV): 1.22 fold enrichment (6-mer frequency, TF over GST control); binding signal (ETV5): 1.16 fold enrichment (6-mer frequency, TF over GST control); binding signal (HSF1): 1.02 fold enrichment (6-mer frequency, TF over GST control); binding signal (SPIC): 1.57 fold enrichment (6-mer frequency, TF over GST control); binding signal (ELF4): 1.29 fold enrichment (6-mer frequency, TF over GST control); binding signal (ELK4): 1.22 fold enrichment (6-mer frequency, TF over GST control); binding signal (ETV2): 1.31 fold enrichment (6-mer frequency, TF over GST control); binding signal (ELF3): 1.14 fold enrichment (6-mer frequency, TF over GST control); binding signal (ETV1): 1.2 fold enrichment (6-mer frequency, TF over GST control)

From article PMC7862700, “An all-to-all approach to the identification of sequence-specific readers for epigenetic DNA modifications on cytosine”
